# Experiments:
# [1] = molecular target: T1, Tyrosine-protein kinase ITK/TSK (Homo sapiens) (UniProt Q08881); settings: at 10 µM
# T1 sequence (whole entry): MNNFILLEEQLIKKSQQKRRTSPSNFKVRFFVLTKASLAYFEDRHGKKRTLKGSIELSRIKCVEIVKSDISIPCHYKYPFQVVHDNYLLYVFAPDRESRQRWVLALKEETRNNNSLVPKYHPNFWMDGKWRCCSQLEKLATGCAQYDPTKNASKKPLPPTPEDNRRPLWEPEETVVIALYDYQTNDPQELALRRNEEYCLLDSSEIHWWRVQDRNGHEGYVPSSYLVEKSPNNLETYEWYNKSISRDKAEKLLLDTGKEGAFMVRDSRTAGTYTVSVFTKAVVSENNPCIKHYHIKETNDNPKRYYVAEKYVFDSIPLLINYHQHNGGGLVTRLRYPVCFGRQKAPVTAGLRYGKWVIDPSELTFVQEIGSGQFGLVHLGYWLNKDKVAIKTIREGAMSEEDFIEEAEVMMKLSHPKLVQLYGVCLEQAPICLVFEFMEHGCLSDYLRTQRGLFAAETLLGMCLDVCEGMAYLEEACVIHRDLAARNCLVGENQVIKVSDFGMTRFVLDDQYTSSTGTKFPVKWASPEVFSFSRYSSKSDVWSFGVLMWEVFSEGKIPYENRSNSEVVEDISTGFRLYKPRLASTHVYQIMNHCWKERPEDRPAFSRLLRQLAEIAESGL
# [2] = molecular target: Tyrosine-protein kinase Lck (Homo sapiens) (UniProt P06239); settings: at 1 µM
# Chain of Tyrosine-protein kinase Lck (Homo sapiens) (P06239 2-509 limits assumed): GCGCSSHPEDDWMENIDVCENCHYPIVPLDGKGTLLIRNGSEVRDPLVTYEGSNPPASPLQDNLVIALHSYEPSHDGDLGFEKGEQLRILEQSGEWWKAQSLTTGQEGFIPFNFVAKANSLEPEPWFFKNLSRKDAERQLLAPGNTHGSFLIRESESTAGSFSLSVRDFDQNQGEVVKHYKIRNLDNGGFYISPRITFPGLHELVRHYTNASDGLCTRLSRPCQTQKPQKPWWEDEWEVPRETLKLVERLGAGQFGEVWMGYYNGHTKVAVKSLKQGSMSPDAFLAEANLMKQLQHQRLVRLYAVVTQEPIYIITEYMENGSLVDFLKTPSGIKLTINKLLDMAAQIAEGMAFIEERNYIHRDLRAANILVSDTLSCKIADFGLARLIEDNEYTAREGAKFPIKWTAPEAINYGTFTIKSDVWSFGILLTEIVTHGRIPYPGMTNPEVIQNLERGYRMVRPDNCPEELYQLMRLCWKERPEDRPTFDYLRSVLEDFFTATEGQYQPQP
# [3] = molecular target: Tyrosine-protein kinase JAK2 (Homo sapiens) (UniProt O60674); settings: at 1 µM
# Chain of Tyrosine-protein kinase JAK2 (Homo sapiens) (O60674 whole entry): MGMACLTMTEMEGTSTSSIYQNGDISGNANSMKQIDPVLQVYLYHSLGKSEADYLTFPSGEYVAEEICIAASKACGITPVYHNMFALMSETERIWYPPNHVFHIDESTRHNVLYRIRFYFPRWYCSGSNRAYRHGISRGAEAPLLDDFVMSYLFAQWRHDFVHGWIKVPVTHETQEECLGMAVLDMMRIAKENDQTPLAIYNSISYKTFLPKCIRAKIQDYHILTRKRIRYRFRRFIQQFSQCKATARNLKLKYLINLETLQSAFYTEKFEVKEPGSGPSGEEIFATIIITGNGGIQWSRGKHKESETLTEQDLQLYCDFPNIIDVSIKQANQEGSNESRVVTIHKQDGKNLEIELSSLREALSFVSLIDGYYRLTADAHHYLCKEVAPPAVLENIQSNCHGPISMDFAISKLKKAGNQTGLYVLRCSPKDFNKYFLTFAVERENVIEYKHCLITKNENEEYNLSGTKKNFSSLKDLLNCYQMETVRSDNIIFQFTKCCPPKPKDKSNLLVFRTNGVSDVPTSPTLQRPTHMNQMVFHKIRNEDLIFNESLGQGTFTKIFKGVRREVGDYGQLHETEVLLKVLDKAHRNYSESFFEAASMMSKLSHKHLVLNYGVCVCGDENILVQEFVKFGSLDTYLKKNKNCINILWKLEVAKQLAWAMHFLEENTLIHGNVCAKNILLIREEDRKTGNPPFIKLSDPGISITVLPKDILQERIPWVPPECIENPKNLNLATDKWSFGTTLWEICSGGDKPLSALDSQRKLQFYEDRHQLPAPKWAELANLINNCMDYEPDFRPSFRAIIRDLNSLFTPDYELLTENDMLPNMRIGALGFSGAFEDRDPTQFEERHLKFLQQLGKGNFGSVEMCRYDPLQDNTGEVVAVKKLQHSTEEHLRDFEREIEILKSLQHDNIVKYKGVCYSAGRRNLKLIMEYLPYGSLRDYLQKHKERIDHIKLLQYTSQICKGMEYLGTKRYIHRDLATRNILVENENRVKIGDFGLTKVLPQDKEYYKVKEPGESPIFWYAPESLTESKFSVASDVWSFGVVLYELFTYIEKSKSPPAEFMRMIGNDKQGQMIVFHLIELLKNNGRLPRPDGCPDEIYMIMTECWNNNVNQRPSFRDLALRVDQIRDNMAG
# [4] = molecular target: Tyrosine-protein kinase JAK2 (Homo sapiens) (UniProt O60674); settings: at 10 µM
# [5] = molecular target: T2, Tyrosine-protein kinase JAK3 (Homo sapiens) (UniProt P52333); settings: at 1 µM
# T2 sequence (whole entry): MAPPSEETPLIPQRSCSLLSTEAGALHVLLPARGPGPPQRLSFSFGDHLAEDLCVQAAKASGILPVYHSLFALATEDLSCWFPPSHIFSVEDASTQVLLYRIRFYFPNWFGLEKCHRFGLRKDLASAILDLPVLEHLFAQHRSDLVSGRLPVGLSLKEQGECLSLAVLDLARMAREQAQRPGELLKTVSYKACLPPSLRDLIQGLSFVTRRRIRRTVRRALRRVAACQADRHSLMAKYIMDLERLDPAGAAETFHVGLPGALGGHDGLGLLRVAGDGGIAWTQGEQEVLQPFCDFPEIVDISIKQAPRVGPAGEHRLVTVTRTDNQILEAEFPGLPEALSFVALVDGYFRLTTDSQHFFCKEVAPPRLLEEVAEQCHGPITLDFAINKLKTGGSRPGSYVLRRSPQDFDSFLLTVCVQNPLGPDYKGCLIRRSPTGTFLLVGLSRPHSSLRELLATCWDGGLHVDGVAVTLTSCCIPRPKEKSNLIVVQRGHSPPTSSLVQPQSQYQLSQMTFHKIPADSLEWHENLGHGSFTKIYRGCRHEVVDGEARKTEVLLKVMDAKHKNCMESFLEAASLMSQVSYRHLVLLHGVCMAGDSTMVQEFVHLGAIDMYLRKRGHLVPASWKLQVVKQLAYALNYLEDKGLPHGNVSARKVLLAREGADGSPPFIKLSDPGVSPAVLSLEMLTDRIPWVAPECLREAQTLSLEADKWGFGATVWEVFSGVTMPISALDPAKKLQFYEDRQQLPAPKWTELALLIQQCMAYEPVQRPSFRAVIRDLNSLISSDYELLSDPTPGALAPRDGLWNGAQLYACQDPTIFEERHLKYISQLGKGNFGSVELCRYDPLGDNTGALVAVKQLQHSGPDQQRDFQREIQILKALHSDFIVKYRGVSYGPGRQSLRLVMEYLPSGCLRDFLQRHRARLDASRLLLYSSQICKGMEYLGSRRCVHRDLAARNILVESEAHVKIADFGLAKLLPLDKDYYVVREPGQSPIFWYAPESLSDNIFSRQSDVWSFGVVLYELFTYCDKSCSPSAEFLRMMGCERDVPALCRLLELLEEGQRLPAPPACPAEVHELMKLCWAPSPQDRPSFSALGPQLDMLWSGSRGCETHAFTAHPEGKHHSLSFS
# [6] = molecular target: T2, Tyrosine-protein kinase JAK3 (Homo sapiens); settings: at 10 µM
# [7] = molecular target: Mitogen-activated protein kinase 8 (Homo sapiens) (UniProt P45983); settings: at 1 µM
# Chain of Mitogen-activated protein kinase 8 (Homo sapiens) (P45983 whole entry): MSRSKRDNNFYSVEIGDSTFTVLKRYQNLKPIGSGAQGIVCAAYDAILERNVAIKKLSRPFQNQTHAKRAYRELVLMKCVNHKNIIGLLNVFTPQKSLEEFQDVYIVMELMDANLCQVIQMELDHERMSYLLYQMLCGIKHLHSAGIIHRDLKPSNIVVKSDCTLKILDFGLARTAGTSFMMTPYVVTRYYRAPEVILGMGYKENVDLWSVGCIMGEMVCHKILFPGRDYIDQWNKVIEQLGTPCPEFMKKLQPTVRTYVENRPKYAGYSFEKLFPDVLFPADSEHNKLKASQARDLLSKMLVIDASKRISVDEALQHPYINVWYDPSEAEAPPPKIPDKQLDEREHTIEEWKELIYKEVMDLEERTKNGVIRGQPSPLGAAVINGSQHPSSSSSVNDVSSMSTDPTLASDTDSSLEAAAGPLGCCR
# [8] = molecular target: Mitogen-activated protein kinase 8 (Homo sapiens) (UniProt P45983); settings: at 10 µM
# [9] = molecular target: Mitogen-activated protein kinase 9 (Homo sapiens) (UniProt P45984); settings: at 1 µM
# Chain of Mitogen-activated protein kinase 9 (Homo sapiens) (P45984 whole entry, looked up): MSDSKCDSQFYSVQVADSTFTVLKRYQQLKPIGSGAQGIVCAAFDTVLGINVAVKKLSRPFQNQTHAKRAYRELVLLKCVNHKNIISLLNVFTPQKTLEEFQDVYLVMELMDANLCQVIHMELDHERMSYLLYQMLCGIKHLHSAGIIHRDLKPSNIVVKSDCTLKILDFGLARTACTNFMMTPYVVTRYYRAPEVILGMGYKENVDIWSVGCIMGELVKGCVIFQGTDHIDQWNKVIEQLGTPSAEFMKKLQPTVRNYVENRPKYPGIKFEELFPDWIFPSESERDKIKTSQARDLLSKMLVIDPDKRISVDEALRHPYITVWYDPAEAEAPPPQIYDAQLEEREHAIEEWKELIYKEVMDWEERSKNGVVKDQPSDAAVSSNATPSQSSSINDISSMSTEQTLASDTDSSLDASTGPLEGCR
# [10] = molecular target: Mitogen-activated protein kinase 9 (Homo sapiens) (UniProt P45984); settings: at 10 µM
# [11] = molecular target: Mitogen-activated protein kinase 10 (Homo sapiens) (UniProt P53779); settings: at 1 µM
# Chain of Mitogen-activated protein kinase 10 (Homo sapiens) (P53779 whole entry): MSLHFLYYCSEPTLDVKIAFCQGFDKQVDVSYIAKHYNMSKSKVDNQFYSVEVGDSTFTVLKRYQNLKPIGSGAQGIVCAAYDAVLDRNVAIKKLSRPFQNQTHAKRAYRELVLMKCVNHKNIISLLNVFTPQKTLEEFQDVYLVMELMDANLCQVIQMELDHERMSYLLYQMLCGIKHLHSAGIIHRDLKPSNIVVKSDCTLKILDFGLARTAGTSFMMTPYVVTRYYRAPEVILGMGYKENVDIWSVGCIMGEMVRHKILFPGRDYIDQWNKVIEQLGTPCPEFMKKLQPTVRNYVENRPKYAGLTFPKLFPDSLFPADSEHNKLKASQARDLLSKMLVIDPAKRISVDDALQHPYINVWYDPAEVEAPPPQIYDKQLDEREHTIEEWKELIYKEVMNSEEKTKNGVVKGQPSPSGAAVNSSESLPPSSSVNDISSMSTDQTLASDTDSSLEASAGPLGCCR
# [12] = molecular target: Mitogen-activated protein kinase 10 (Homo sapiens) (UniProt P53779); settings: at 10 µM
# [13] = molecular target: Vascular endothelial growth factor receptor 2 (Homo sapiens) (UniProt P35968); settings: at 1 µM
# [14] = molecular target: Vascular endothelial growth factor receptor 2 (Homo sapiens) (UniProt P35968); settings: at 10 µM
# [15] = molecular target: LIM domain kinase 1 (Homo sapiens) (UniProt P53667); settings: at 1 µM
# Chain of LIM domain kinase 1 (Homo sapiens) (P53667 whole entry, looked up, the tested form may be a part): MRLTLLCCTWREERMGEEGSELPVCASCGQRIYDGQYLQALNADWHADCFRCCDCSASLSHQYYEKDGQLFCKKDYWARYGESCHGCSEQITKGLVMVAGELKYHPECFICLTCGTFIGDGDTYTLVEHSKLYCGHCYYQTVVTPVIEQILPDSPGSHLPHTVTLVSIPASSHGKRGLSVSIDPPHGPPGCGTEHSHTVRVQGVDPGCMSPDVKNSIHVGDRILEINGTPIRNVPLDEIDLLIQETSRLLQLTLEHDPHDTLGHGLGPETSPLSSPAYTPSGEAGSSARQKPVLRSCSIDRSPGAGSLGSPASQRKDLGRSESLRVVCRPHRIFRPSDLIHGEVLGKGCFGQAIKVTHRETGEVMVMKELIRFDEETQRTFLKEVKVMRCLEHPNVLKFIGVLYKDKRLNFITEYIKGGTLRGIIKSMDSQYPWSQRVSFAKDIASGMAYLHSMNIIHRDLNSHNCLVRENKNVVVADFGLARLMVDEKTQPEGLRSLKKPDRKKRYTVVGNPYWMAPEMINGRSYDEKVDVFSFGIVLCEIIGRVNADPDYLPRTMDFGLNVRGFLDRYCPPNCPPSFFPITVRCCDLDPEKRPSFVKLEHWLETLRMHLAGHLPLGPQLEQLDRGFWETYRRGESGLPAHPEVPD
# [16] = molecular target: LIM domain kinase 1 (Homo sapiens) (UniProt P53667); settings: at 10 µM
# [17] = molecular target: T3, Serine/threonine-protein kinase STK11 (Homo sapiens) (UniProt Q15831); settings: at 1 µM
# T3 sequence (whole entry): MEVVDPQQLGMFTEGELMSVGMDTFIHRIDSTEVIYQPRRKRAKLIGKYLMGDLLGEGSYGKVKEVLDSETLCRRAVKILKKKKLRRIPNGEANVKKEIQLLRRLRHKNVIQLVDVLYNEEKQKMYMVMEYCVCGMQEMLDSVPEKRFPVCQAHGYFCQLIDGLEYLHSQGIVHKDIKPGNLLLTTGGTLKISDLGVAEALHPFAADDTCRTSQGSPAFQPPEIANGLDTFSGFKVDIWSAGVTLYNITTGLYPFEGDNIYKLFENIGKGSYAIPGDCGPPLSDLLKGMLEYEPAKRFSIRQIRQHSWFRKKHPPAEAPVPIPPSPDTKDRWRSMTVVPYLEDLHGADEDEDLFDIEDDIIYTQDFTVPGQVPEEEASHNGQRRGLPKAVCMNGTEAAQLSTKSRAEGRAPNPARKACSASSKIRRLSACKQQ
# [18] = molecular target: T3, Serine/threonine-protein kinase STK11 (Homo sapiens); settings: at 10 µM
# [19] = molecular target: Serine/threonine-protein kinase 10 (Homo sapiens) (UniProt O94804); settings: at 1 µM
# Chain of Serine/threonine-protein kinase 10 (Homo sapiens) (O94804 whole entry, looked up): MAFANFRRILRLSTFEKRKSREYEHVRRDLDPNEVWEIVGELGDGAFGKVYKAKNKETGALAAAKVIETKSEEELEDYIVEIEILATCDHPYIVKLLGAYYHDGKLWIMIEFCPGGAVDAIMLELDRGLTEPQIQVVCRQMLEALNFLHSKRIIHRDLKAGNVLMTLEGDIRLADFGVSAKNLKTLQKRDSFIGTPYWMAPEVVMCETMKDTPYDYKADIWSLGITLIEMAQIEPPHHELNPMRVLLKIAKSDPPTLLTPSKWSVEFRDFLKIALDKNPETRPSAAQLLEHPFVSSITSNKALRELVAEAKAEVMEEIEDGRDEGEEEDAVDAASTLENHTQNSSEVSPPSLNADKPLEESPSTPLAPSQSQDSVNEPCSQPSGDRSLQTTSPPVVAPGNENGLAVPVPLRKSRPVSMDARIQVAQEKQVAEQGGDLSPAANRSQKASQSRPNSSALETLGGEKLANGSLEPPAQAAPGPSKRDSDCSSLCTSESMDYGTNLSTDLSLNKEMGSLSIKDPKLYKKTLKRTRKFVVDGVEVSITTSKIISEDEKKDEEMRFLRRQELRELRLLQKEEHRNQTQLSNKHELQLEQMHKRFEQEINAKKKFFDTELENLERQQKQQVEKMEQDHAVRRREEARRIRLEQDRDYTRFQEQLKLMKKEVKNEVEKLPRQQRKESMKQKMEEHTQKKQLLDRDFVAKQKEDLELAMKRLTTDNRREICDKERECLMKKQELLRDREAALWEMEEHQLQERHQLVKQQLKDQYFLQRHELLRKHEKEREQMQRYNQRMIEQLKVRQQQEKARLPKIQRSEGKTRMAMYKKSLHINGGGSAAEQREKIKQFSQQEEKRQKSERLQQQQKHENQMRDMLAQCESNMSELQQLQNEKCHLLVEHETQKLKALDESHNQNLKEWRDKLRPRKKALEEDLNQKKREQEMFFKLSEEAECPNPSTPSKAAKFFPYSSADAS
# [20] = molecular target: Serine/threonine-protein kinase 10 (Homo sapiens) (UniProt O94804); settings: at 10 µM
Compound,residual activity [1] [%],residual activity [2] [%],residual activity [3] [%],residual activity [4] [%],residual activity [5] [%],residual activity [6] [%],residual activity [7] [%],residual activity [8] [%],residual activity [9] [%],residual activity [10] [%],residual activity [11] [%],residual activity [12] [%],residual activity [13] [%],residual activity [14] [%],residual activity [15] [%],residual activity [16] [%],residual activity [17] [%],residual activity [18] [%],residual activity [19] [%],residual activity [20] [%]
COc1ccc(COc2ccc(Cc3cnc(N)nc3N)cc2OC)cc1,99,110,–,–,–,–,–,–,–,–,–,–,–,–,–,–,–,–,–,–
O=C1NC(=O)c2c1c1c3ccccc3[nH]c1n1cncc21,44,61,97,93,83,58,89,75,67,49,25,11,10,8,71,48,84,62,70,58
CC(C)(C)c1nc2c3ccc(F)cc3c3c(=O)[nH]ccc3c2[nH]1,66,–,-1,1,1,1,32,9,–,–,-2,-7,65,24,98,63,–,–,72,32
O=c1cc(N2CCOCC2)oc2c1ccc1ccccc12,94,–,–,–,100,108,103,87,110,97,–,70,103,87,108,92,102,93,98,91
CCCCc1c(-c2ccc(O)cc2)[nH]c2nccnc12,38,48,62,63,80,26,–,–,97,98,56,23,77,42,64,53,–,73,80,90
COc1ccc2c(c1)c(C1=C(c3c[nH]c4ccccc34)C(=O)NC1=O)cn2CCCN(C)C,79,–,114,81,102,50,104,57,111,–,74,37,28,3,99,65,101,99,54,22
O=C(c1ccccc1)c1ccc(N2CCOCC2)cc1O,–,137,92,99,91,82,116,–,–,–,83,53,99,96,–,80,–,–,91,91
COc1cc2nccc(Oc3ccc(NC(=O)Nc4cc(C)on4)c(Cl)c3)c2cc1OC,–,3,–,–,100,48,120,109,–,–,–,–,–,–,67,14,99,101,8,8
COc1ccc(CNC(=O)Nc2ncc([N+](=O)[O-])s2)cc1,–,80,–,–,–,–,–,–,–,–,65,57,–,–,–,–,–,–,–,–
O=S(=O)(c1cccc2cnccc12)N1CCCNCC1,–,–,–,–,–,–,–,–,–,–,–,–,–,–,–,–,100,–,–,–
N#C/C(=C1/Nc2ccccc2S1)c1ccnc(NCCc2cccnc2)n1,–,–,–,–,95,48,67,55,–,–,–,–,–,–,–,–,96,81,78,39
O=c1cc(N2CCOCC2)oc2c(-c3ccccc3)cccc12,–,–,–,–,–,–,–,79,–,–,70,–,–,–,101,80,–,–,–,–
O=C1Cc2c([nH]c3ccc(Br)cc23)-c2ccccc2N1,–,–,100,71,–,71,95,88,87,97,–,–,74,31,89,80,97,95,96,56
NC(=O)c1ccc(-c2nc(-c3ccc4c(c3)OCCO4)c(-c3ccccn3)[nH]2)cc1,–,–,–,–,–,–,117,87,–,–,–,–,–,–,–,–,–,–,65,68
NCCNc1ncc(C(N)=O)c(Nc2cccc(C(F)(F)F)c2)n1,–,80,–,–,116,106,–,–,103,76,79,46,101,78,102,50,74,20,–,–
Cc1cc(C)c(/C=C2\C(=O)Nc3ccccc32)[nH]1,–,–,–,–,–,–,–,–,102,101,–,–,4,2,–,–,–,–,–,45
Fc1ccc(-c2nc3n(c2-c2ccncc2)CCS3)cc1,–,–,99,100,–,–,–,81,73,20,14,7,–,–,–,–,–,–,–,99
Nc1nccc(-c2c(-c3ccc(F)cc3)ncn2C2CCNCC2)n1,–,–,–,–,120,118,–,–,–,–,69,22,–,–,64,25,–,–,–,–
O=C1C(Cl)=C(N2C(=O)CCC2=O)C(=O)c2ccccc21,–,76,–,–,100,89,96,86,89,102,88,94,–,–,88,81,94,89,95,90
